Screens: PubChem, National Center for Advancing Translational Sciences (NCATS)
aSyn yeast inh: rescues yeast growth from alpha-synuclein toxicity | Yeast expressing alpha-synuclein, growth rescue, BacTiter-Glo, 24 h | Potency, µM (titrated, usually from 46.1 µM), actives largely listed as activators | hit rate 0.14% among 370,000; also: nearly all actives have a fitted effect of over 65% in size
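Galactose-induced alpha-syn yeast (OD600=0.02, raffinose-pregrown) + pinned cpd, 24 hr, 30 deg C; growth by BacTiter-Glo luminescence. Growth restoration scores as activation.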
S-ASM inh: human S-ASM enzyme inhibition; placental ASM, HMU-PC fluorogenic substrate, 60 min; Potency, µM (highest dose often 57.5 µM), hits mostly inhibitors; hit rate 0.006% among 340,000; AID 504937
Target sequence (P17405 47-631 limits assumed): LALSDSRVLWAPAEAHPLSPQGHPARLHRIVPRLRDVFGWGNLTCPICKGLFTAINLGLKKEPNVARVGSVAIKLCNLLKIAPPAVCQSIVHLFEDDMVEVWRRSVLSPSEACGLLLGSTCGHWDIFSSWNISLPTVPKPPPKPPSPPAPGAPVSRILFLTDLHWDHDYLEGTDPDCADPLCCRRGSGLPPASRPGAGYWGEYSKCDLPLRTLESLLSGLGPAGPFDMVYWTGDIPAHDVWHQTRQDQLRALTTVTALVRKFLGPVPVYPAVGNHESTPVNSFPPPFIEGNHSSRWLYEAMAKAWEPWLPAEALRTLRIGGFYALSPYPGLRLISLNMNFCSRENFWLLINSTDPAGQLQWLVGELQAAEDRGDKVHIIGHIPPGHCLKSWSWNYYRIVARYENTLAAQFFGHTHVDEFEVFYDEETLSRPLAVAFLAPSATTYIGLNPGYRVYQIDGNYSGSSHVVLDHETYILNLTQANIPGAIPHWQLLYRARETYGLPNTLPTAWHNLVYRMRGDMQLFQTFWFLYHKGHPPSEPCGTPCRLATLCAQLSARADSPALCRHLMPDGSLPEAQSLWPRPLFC
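HMU-PC0 cleavage (9 uM final) by human placental ASM, 60 min at 37 °C following 10 min compound exposure at RT; stopped at pH 10, fluorescence Ex 386/Em 447 nm.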
Rango release inh: inhibition of RanGTP-driven Rango-importin beta dissociation; O95149+P62826; Biochemical FRET Rango-importin beta, RanGTP-induced dissociation; Potency, µM (series often up to 46.1 µM); hit rate 0.071% among 340,000; calls by dose curve; also: nearly all actives have a fitted effect of over 45% in size
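Rango/importin beta premix (0.1/0.25 uM final), PBS + 1 mM DTT + 0.02% Tween-20 + 0.1% BSA; cpd 5 min RT; FRET pre-read; + RanGTP-RCC1 (0.6 uM Ran, 2 mM GTP, 0.2 uM RCC1); 45 min RT; FRET post-read, ex 430, em 486/530 nm.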
TDP-43 yeast inh: rescues yeast growth from TDP-43 toxicity | TDP-43 expressing yeast growth rescue, BacTiter-Glo, 24 h | Potency, µM (titrated, usually from 46.1 µM), hits mostly activators | hit rate 1.8% among 410,000 | AID 652104; also: nearly all actives have a fitted effect of over 50% in size
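Cell-based yeast growth screen: TDP-43 expression induced in galactose, inoculum OD600=0.02 after raffinose pregrowth to mid-log. Read-out BacTiter-Glo luminescence at 24 hr, 30 deg C; inhibition of toxicity seen as signal increase.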
Rango complex inh: Rango-importin beta binding inhibition; Q14974; Rango CFP/YFP FRET sensor + importin beta, 45 min; Potency, µM (series often up to 92.2 µM); hit rate 0.031% among 340,000; AID 540263; calls by dose curve; also: nearly all actives have a fitted effect of over 15% in size
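FRET biosensor (snurportin 1 IBB flanked by EYFP and cerulean), 50 nM, with compound 5 min, then 0.125 microM importin beta in PBS, 1 mM DTT, 0.02% Tween-20, 0.1% BSA. CFP/YFP ratio read after 45 min at room temperature; pre-read flags interference.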
Abeta yeast res: restores growth of yeast expressing A-beta42 peptide; Potency, µM (doses to about 46.1 µM), most hits filed as activators; yeast expressing A-beta42, growth rescue, OD600, 48 h; response scale: 0% DMSO, 100% iron-clioquinol control; hit rate 0.063% among 410,000; also: nearly all actives have a fitted effect of over 55% in size
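Yeast growth medium received pinned compounds, then yeast cells expressing toxic A-beta were added; plates incubated at 30 C for 48 hr. Growth read as absorbance at 600 nm, normalized to DMSO and equimolar FeCl3 plus clioquinol controls.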
A number is an active result; n = inactive; u = inconclusive; x = no result given; [ ] = dose if it differs, or a comment. Shown are actives, neighbours in structure and some others; about 2% of the full set was active somewhere. Unless noted, calls follow the shape of the dose curve; as a rule, active = well fitted curve in the direction sought with a large enough effect; inconclusive = small, poorly fitted or top-dose-only effect, or another doubt; inactive = no such curve, though single readings can be large; an effect the other way counts as inactive or inconclusive.

SMILES	aSyn yeast inh	S-ASM inh	Rango release inh	TDP-43 yeast inh	Rango complex inh	Abeta yeast res
CS(=O)(=O)c1ccc(C(=O)OCc2nnc(-c3ccc(Cl)cc3)o2)cc1[N+](=O)[O-]	n	n	n	18µM	n	n
CCCCN(CCCC)C(=O)c1cc2c(=O)n3cccc(C)c3nc2s1	x	x	x	22µM	x	n
CNC(=O)c1c(NC(=O)c2cccc(C)c2)sc2c1CCC2	n	n	n	14µM	n	n
CC(=O)N1CCN(C(C)=O)c2ccccc21	n	n	n	n	n	n
COC(=O)[C@H](C)NC(=O)Nc1cccc(C(F)(F)F)c1	n	n	n	n	n	n
CCO/C=C1/C(=O)N(c2ccccc2OC)C(=O)c2ccccc21	n	n	u	n	u	n
Cc1ccc(CNc2cc(C)nc3nc(-c4cccc(C)c4)nn23)cc1	n	x	x	20µM	x	n
CC(=O)c1ccc(-c2[nH]c3ccccc3c2CCN2C(=O)c3ccccc3C2=O)cc1	n	n	n	n	n	n
CC1CCCN(c2c(S(=O)(=O)c3ccccc3)cnc3ccc(Cl)cc23)C1 (stereo not given)	x	x	x	n	x	n
Oc1ccc(N=Nc2ccccc2)cc1	n	n	n	17.8µM	n	n
CN1/C(=C\C(=O)c2ccco2)C(C)(C)c2ccccc21	n	n	u	n	u	n
COc1cccc(CN(C)C(=O)c2ccc(N3CCCC3)c([N+](=O)[O-])c2)c1	n	n	n	20µM	n	n
COCCCNC(=S)N1CCN(c2nc(-c3ccc(Cl)cc3)cs2)CC1	n	x	x	12.6µM	x	u
O=C(Nc1cccc(Oc2ccccc2)c1)C1Cc2c(-c3ccco3)ccnc2O1 (stereo not given)	n	x	x	18µM	x	n
CCOc1ccccc1NC(=O)C(=O)NCC(c1cccnc1)N1CCN(c2ccccc2)CC1 (stereo not given)	x	x	x	n	x	n
CC(=O)N1CCn2c3ccc(C)cc3c3cccc1c32	n	n	n	14µM	n	n
Cc1ccc(S(=O)(=O)NC(=O)c2cc(C)n(-c3ccc(N(C)C)cc3)c2C)cc1	n	n	n	35.5µM	n	n
CC1CCN(c2ccccc2NC(=S)NC(=O)C(C)(C)C)CC1	n	n	n	u	n	13µM
O=c1c2ccccc2n(Cc2ccccc2F)c(=O)n1-c1cccc(F)c1	x	x	x	n	x	n
CCC(C)c1ccc(NC(=O)c2c([N+](=O)[O-])cnn2CC)cc1 (stereo not given)	n	n	n	20µM	n	n
Cc1c([C@H]2[C@@H](CC#N)C2(C)C)c2ccccc2n1C	n	n	n	n	n	n
Cc1cc(C)c2c(-n3cccc3)n[nH]c2n1	n	n	n	n	n	n
COc1ccc(C)cc1NC(=O)c1c(C)oc2ncn(CC(C)C)c(=O)c12	x	x	x	16µM	x	n
COC(=O)c1ccc(CNC(=O)COC(=O)/C=C/c2ccc(O)c(OC)c2)cc1	n	n	18µM	n	u	n
CCCCC(=O)Nc1nnc(S(=O)(=O)N(C)Cc2ccccc2)s1	x	x	x	u	x	n
SMILES	aSyn yeast inh	S-ASM inh	Rango release inh	TDP-43 yeast inh	Rango complex inh	Abeta yeast res
COc1ccccc1N1CCN(C(=O)c2oc3cc(C)cc(C)c3c2C)CC1	n	n	n	22µM	n	n
Cc1c(C(=O)Nc2ccccc2F)sc2ncnc(N(C)C3CCCCC3)c12	x	x	x	u	x	n
O=C(Cn1ncc2c3ccccc3n(Cc3ccccc3)c2c1=O)NCCCN1CCCCC1	x	x	x	n	x	n
COc1ccccc1NC(=O)CSc1nccc(-c2ccco2)n1	n	n	n	16µM	n	n
Cc1[nH]c2c(Br)cccc2c1[C@H]1[C@@H](CC#N)C1(C)C	n	n	n	22.4µM	n	n
COc1ccc(-n2c(-c3ccc(F)cc3)cn3c4c(=O)n(C)c(=O)n(C)c4nc23)cc1	x	x	x	n	x	n
Cc1cccc(C(=O)NCC(c2ccco2)S(=O)(=O)c2cccs2)c1 (stereo not given)	x	x	x	n	x	n
Cc1cccc(Nc2nnc(SCC3CCCCO3)s2)c1C (stereo not given)	n	n	n	n	n	n
Cc1c(C(=O)Nc2ccccc2)cnn1-c1ccccc1	n	n	n	n	n	n
